# A number with no mark means an inactive call.
# Test system: Plasmodium falciparum NF54-HGL (transmission to Anopheles stephensi)
# Test: percentage of barcode signal found in uninfected mosquitoes (transmission-blocking activity); higher = stronger blocking of transmission to mosquito, active = 80 or more
# Conditions: gametocyte preincubation time 24 h, readout time post-feed 8 days
# Description: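 The mixture was fed to Anopheles stephensi in 96-well plates as blood meals tagged with DNA-barcoded Asaia bacteria. Eight days later, mosquitoes were classed infected or uninfected by luminescence (mean + 5 SD of unfed controls). Barcodes were quantified by Luminex MagPlex-TAG in the pooled uninfected and infected Asaia cultures, background-corrected, and the score is % of barcode signal in uninfected mosquitoes = 100*Iu/(Iu+Ii).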
Compound,percentage of barcode signal found in uninfected mosquitoes (10 µM) [%],percentage of barcode signal found in uninfected mosquitoes (20 µM)
CCOc1ccc(-c2nc(NC(=O)CS(=O)(=O)c3ccccc3)sc2C)cc1,-3.11,
CC(C)NCC(=O)Nc1cccc(C(=O)Nc2cccc(C(F)(F)F)c2)c1,,54%
Brc1cncc(-c2cc(NCCCn3ccnc3)nc(-c3ccccc3)n2)c1,-0.102,
COc1ccc(Nc2ccccc2NC(=O)c2ccc(O)nc2)cc1,7.07,
CC(C)n1ncc2c(C(=O)NCC(c3cccs3)N3CCOCC3)cc(-c3ccccc3)nc21 (stereo unspecified),29.6,
O=C(C1CCN(c2nnc(-n3cccc3)s2)CC1)N1CCC(Cc2ccccc2)CC1,,28.5%
Cc1cccc(NC(=O)c2cc(S(=O)(=O)N(C)c3ccc(F)cc3)ccc2Cl)n1,46.1,
O=C(NC1CCN(c2ccnc3ccccc23)C1)c1cccc(C(F)(F)F)c1 (stereo unspecified),71.6,
Nc1ncnc2[nH]nc(Cc3cccc4ccccc34)c12,67.8,
CC(C(=O)Nc1ccc2oc(-c3ccncc3)nc2c1)c1ccccc1 (stereo unspecified),-6.05,
CCC(=O)Nc1ccccc1C(=O)Nc1ccccn1,50,
O=C1Nc2ccc(Br)cc2C12NCCc1c2[nH]c2ccccc12 (stereo unspecified),27.2,
O=S(=O)(c1ccc(Cl)cc1)N1CCN(C(=S)NCc2ccco2)CC1,29.2,
COc1cc(C2=NCCN2)ccc1-n1cc(-c2cccc(C3=NCCN3)c2)nn1,46.2,
Cc1nc(-c2ccccn2)nc(N2CCC(Cc3ccccc3)C2)c1Cl (stereo unspecified),78,
c1coc(CNc2nc(N3CCCCC3)nc3ccccc23)c1,38.7,
CCOC(=O)c1cc(-c2csc(Nc3c(C)cc(C)cc3C)n2)on1,11.5,
COc1ccc(CCN2CCC(NCc3cccc(N(C)C)c3)CC2)cc1,,94.9% (active)
Cc1cc(Nc2ccc(C(F)(F)F)cc2)n2ccnc2n1,,-1.06%
Cc1ccc(Oc2ccc(NC(=O)CNc3ccccc3N3CCCC3=O)cc2)cc1,53.3,
Cc1ccc(NC(=O)c2cc(S(=O)(=O)NC(C)(C)C)ccc2C)nc1,,20.2%
FC(F)(F)c1nnc2ccc(Cl)nn12,20.5,
Nc1ncnc2c1c(-c1cnc3ccccc3c1)nn2CC1CCNCC1,,-2.55%
COc1ccc2nc(C)cc(OCC(=O)Nc3ccccc3OC)c2c1,,5.42%
CC(=O)N(CCN(C(=O)c1ccc(F)cc1)c1ccccc1)c1ccccc1,,1.19%
COc1ccc(C2=NCCN2)cc1-c1cn(-c2cccc(C3=NCCN3)c2)nn1,,16.8%

Compound,percentage of barcode signal found in uninfected mosquitoes (10 µM) [%],percentage of barcode signal found in uninfected mosquitoes (20 µM)
CC(C(=O)N1CCCC1)N1CCN(S(=O)(=O)c2ccc(C(C)(C)C)cc2)CC1 (stereo unspecified),,0.922%
Cc1cc(C)nc(-n2nc(C)cc2Nc2ccccc2)n1,,80.5% (active)
O=C(NCc1nnc2n1CCCCC2)c1ccc(-c2ccc(F)cc2)o1,-11,
Cc1ccc2c(c1C)NC(=O)C21NN=C(c2ccccc2)S1 (stereo unspecified),77,
Cc1cnc(N2CCN[C@@H](Cc3ccccc3)C2)nc1Oc1ccc(-n2ccnc2)cc1,,87% (active)
CCOc1ccc(-c2nc(CNCCc3ccc(F)cc3)cs2)cc1,,41.8%
Clc1ccc(CCNc2cc(-c3ccccc3)nc3ncnn23)cc1,-1.04,
COc1ccc(N(CCc2cccc(C)n2)C(C)=O)cc1,,0.592%
CNc1snc(C)c1C(=O)NCCOc1ccc(OC)cc1,25.3,
COc1cccc(OC)c1C(=O)Nc1ccc(Cl)c(-c2nc3ccccc3s2)c1,,13.2%
COC(=O)c1cccc2oc(-c3cccc(OC)c3NC(=O)c3cc(-c4ccccc4)on3)nc12,31,
O=C(c1cc2ccccc2o1)N1CCN(Cc2ccc3c(c2)OCO3)CC1,0.553,
O=C(C1CCN(c2nnnn2-c2ccccc2)CC1)N1CCc2ccccc2C1,46.7,
Cc1ccc(NC(=O)CC2COc3ccccc3O2)cc1Cl (stereo unspecified),38.8,
CC(C)(C)CN1C(=O)C(c2ccccc2)(c2ccccc2)N=C1N,,13.8%
COc1cc(Br)cc2cc(C(=O)Nc3cccc(C(F)(F)F)c3)c(=O)oc12,,19.3%
Cc1cccnc1NC(=O)c1cccc(OCc2c(C)noc2C)c1,-2.5,
CC(C)(C)n1nc(Cc2ccc(F)c(Cl)c2)c2c(N)ncnc21,,10.3%
CC[C@H](CO)NCCN[C@H](CC)CO,24.2,
CC(=O)Oc1ccccc1C(=O)Nc1ncc([N+](=O)[O-])s1,8.87,
Cc1noc(C)c1C(=O)N1CCCC(c2[nH]c3c(C)cccc3c2-c2ccncc2)C1 (stereo unspecified),69.1,
c1ccc2c(c1)CN(CC1CC1)CC1(CCN(Cc3c[nH]c4cnccc34)CC1)O2,,30.7%
COc1cccc2c(C)nc(N=C(N)N)nc12,24.9,
COc1ccccc1CNC(=O)c1cc(C2CC2)nc2c1cnn2C(C)C,62.8,
O=C(c1ccc(NCCO)cc1)C1C[C@H]1c1ccc(Cl)cc1 (stereo partly specified),39.6,
O=C(Nc1ccc(F)c(-c2nc3cc(-c4ccccc4)cnc3[nH]2)c1)N1CCCC1,35.5,

Compound,percentage of barcode signal found in uninfected mosquitoes (10 µM) [%],percentage of barcode signal found in uninfected mosquitoes (20 µM)
Cc1cc(OCC(=O)Nc2ccc(C(C)C)cc2)n(C)c(=O)c1C#N,,35%
CC(C)C(Oc1cccc2ccccc12)C(=O)O (stereo unspecified),,20%
CS(=O)(=O)c1ccccc1C(=O)N(Cc1ccccc1)c1ccccc1,5.09,
CCC(NC(=O)c1ccccc1NC(=O)c1ccc(C)cc1)C(=O)OC (stereo unspecified),,95.2% (active)
CC1=NN(c2nc3ccccc3s2)C(=O)C1Cc1cccc2ccccc12 (stereo unspecified),0.165,
COc1cc(CN2CCC3(C=Cc4ccccc43)CC2)cc2c1OCO2,,0.609%
CCc1nc2ccc(C(=O)NCc3ccc4c(c3)OCO4)cn2c1N(C)Cc1cccs1,22.1,
COc1cccc(CC(=O)N2CCC(n3c(C)nc4ccc(F)cc43)CC2)c1,,31.2%
Cc1ccc2[nH]c3c(NCCN(C)C)ncnc3c2c1,40.6,
CC1(COc2ccc(N3CCC(Oc4ccc(OC(F)(F)F)cc4)CC3)cc2)Cn2cc([N+](=O)[O-])nc2O1 (stereo unspecified),,39.6%
COc1ccc(CN2CCOc3ccc(C(C)(O)CN(C)C)cc3C2)cc1C (stereo unspecified),,36.4%
Clc1ccc(-n2cc(COc3ccnc4ccccc34)nn2)cc1,,34.4%
COc1cc2ncnc(NC3CCN(Cc4ccccc4)CC3)c2cc1OC,31,
Cc1nn2c(O)c3c(nc2c1-c1ccc(F)cc1)CCCC3,9.19,
CCCc1ccc(S(=O)(=O)Nc2ccc(CN3CCN(CC4CC4)CC3)cc2)cc1,,9.2%
CCOc1ccc2cc(-c3nn(CC4CCN(C)CC4)c4ncnc(N)c34)ccc2c1,-7.02,
Nc1ncc(Br)cc1-c1nc2cc(Cl)cnc2[nH]1,,21.4%
C[C@H]1COc2c(N3CCN(C)CC3)c(F)cc3c(=O)c(C(=O)O)cn1c23,,-1.12%
CC1CCCCN1C(=O)NCCc1coc(-c2ccc(F)cc2)n1 (stereo unspecified),42,
CC(C)(C)c1cc(C(=O)Nc2cccnc2)cc(C(=O)Nc2cccnc2)c1,41.8,
O=C(NCCc1c[nH]c2ccccc12)c1cc2ccccc2oc1=O,-1.49,
Nc1ccc(C(=O)Nc2ccc(-c3nc4ccccc4o3)cc2)cc1,,-0.842%
NCCCC(N)(C(=O)O)C(F)F (stereo unspecified),37.7,
CS(=O)(=O)c1ccc(C(=O)N(CC2CCCO2)c2nc3ccccc3s2)cc1[N+](=O)[O-] (stereo unspecified),63.1,

# — the supplement of paper PMC8726507
